Source: PubChem BioAssay (National Center for Advancing Translational Sciences (NCATS))
VDR inhibitor = vitamin D3 receptor (human) inhibition. P11473. VDR-SRC2-3 peptide fluorescence polarization, 2 h. Potency, µM, for inactives: max response, negative = inhibition, hits mostly inhibitors. 0.93% of 400,000 active. AID 504847
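Measured by FP: displacement of SRC2-3 coactivator peptide from VDR by library compounds, following a two-hour ambient incubation.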
ALOX12 inh = ALOX12 (human) lipoxygenase inhibition. P18054. purified 12hLO, xylenol orange hydroperoxide absorbance. Potency, µM (highest dose often 108 µM), for inactives: at the highest dose activity change, negative = inhibition, usual class: inhibitors. 1.1% of 580,000 active
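Purified human 12hLO (150 nM final) in 25 mM Hepes, 0.01% Triton X-100, pH 7.0 was preincubated 15 min at room temperature with compound. Then 40 uM arachidonic acid was added, 30 min. Hydroperoxide was read by Fe-XO absorbance ratio 573/405 nm.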
GCN5L2 inh = GCN5L2 (KAT2A) acetyltransferase inhibition; Q92830; GCN5L2 HAT assay, ThioGlo1 CoA-SH fluorescence; Potency, µM (top dose mostly 58.9 µM), for the others: top-dose activity change, negative = inhibition, hits mostly inhibitors; 0.21% of 390,000 active
Target sequence (Q92830 whole entry, looked up): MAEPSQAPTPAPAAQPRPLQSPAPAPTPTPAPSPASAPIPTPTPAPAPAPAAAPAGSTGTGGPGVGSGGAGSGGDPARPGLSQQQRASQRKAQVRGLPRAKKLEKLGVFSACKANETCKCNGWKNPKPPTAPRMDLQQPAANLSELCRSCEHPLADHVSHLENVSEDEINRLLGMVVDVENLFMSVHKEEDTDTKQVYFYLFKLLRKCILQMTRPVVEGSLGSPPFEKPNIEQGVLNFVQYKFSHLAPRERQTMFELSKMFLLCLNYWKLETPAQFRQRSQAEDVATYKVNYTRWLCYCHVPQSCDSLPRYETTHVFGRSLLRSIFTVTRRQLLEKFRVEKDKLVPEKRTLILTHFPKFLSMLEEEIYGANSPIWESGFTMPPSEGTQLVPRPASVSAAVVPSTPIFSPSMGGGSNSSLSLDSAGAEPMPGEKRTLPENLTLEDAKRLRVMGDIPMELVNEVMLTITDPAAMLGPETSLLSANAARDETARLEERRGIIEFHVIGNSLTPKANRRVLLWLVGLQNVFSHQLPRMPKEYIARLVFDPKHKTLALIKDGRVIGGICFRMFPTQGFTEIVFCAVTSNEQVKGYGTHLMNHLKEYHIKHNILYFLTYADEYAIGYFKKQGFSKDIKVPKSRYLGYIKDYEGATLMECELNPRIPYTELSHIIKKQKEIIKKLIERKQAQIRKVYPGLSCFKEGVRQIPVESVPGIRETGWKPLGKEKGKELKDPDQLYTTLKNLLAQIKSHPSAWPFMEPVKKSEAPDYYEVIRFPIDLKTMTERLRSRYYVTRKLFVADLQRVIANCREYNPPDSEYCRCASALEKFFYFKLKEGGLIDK
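Free CoA generated was detected with ThioGlo1 (50uM) fluorescence at Ex340nm/Em540nm, read immediately and after 20 min at room temperature. Enzyme, 20 nM in HEPES pH 7.5 buffer, saw compounds 15 min before adding 75uM H3(1-25) peptide and 70uM acetyl-CoA.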
PLK1 PBD inh = PLK1 (human) polo-box domain binding inhibition | P53350 | Plk1 PBD binding of FITC phosphopeptide, fluorescence polarization | Potency, µM, for inactives: max response, negative = inhibition, usual class: inhibitors | 2.8% of 360,000 active; further: series mostly up to about 57 µM; nearly all actives have a fitted effect of over 65% in size
TbPYK confirm = Trypanosoma brucei pyruvate kinase inhibition, cherry-pick confirmation; Potency, µM (titrated, usually from 76.9 µM), inactives show top-dose activity change, negative = inhibition, actives largely listed as inhibitors; shares compounds with PLK1 PBD inh; recombinant TbPYK, Kinase-Glo ATP luminescence; 67% of 890 active; further: nearly all actives have a fitted effect of over 70% in size
TbPYK orthogonal = TbPYK inhibition, orthogonal confirmation | shares compounds with PLK1 PBD inh | recombinant TbPYK, ADP-Glo luminescence, 60 min | Potency, µM (top dose mostly 76.9 µM), inactives show top-dose activity change, negative = inhibition, actives largely listed as inhibitors | 62% of 890 active | AID 720584; further: nearly all actives have a fitted effect of over 75% in size
Numbers without * were called inactive; ? = inconclusive; . = no result given; [ ] = another dose, or the depositor's remark. A selection: hits, their analogues and other compounds. The true share with any hit is near 3%. The call rests on the fitted dose curve; in most records, active means well fitted curve in the direction sought with a large enough effect; inconclusive means small, poorly fitted or top-dose-only effect, or another doubt; inactive means no such curve, though single readings can be large; an effect the other way counts as inactive or inconclusive. On the % scale 0 is the no-effect control and ±100 the full control effect; potency means the concentration at half of the fitted maximal effect.

SMILES	VDR inhibitor	ALOX12 inh	GCN5L2 inh	PLK1 PBD inh	TbPYK confirm	TbPYK orthogonal
COc1ccccc1-c1cncnc1Nc1ccc(F)cc1	-14.5%	?	-8.7%	.	.	.
N#CC1=C2SCN(c3ccc(F)cc3)CN2C(=O)CC1c1cccc(F)c1 (stereo not given)	?	6.31µM*	-19.3%	26.7µM*	3.98µM*	2µM*
O=C(NCc1ccncc1)c1ccc(OCc2ccccc2)cc1	-3.1%	13.9%	.	-0.5%	.	.
CON(C)C(=O)CC1Sc2ccc(Cl)cc2NC1=O (stereo not given)	.	5.7%	.	.	.	.
Cc1ccc(CN2C(=O)N/C(=C\c3cccn3-c3cccc(C(=O)O)c3)C2=O)cc1	2.3%	?	?	?	.	.
CCOc1cc(C2C3=C(CCCC3=O)OC3=C2C(=O)CCC3)cc([N+](=O)[O-])c1O	-8.2%	3.4%	12.6%	-28.9%	.	.
CCc1ccc(C2CC(=O)N3CN(c4ccccc4)CSC3=C2C#N)cc1 (stereo not given)	15.8µM*	?	?	21.2µM*	3.55µM*	3.98µM*
CCCCCCCCSC1=CC(=O)C(OC)=C(OC)C1=O	.	?	.	2.38µM*	2.82µM*	3.98µM*
Cc1onc(C(=O)Nc2sc3c(c2C(N)=O)CCCC3)c1[N+](=O)[O-]	79.4µM*	-6.9%	-14.4%	10.6µM*	15.8µM*	17.8µM*
CC(=O)C1=C(C)NC2(O)c3ccccc3C(=O)C12O (stereo not given)	-18.2%	-23.0%	-4.0%	-3.3%	.	.
Cn1c(=O)c2c(nc(Oc3ccc(F)cc3)n2Cc2ccccc2F)n(C)c1=O	.	25.8%	.	.	.	.
O=C1CSC(=S)N1N=Cc1c(O)ccc2ccccc12	?	11.2µM*	.	-10.3%	?	15.8µM*
COc1ccc(/C=C2/SC(=S)N(CCC(=O)O)C2=O)cc1	-8.8%	-1.4%	2.3%	-7.1%	.	.
O=C(CSc1cc([N+](=O)[O-])cc(S(=O)(=O)Cc2ccccc2)c1)NC1CC1	-16.6%	?	-1.9%	?	?	25.1µM*
O=[N+]([O-])c1cccc(S(=O)(=O)Nc2ccc(S(=O)(=O)Nc3nccs3)cc2)c1	-5.4%	-4.3%	.	-4.4%	.	.
CCn1c(C(=O)NCc2cccnc2)cc2sc(Cl)cc21	-3.7%	0.6%	-2.5%	-8.9%	?	?
CCCn1nc(SCC(=O)OCC)n2c(=O)c3c(nc12)-c1ccccc1CC3(C)CC (stereo not given)	.	3.0%	.	.	.	.
CSC(C)C(=O)N(C)Cc1sccc1C (stereo not given)	.	-3.0%	.	.	.	.
O=C(Nc1ccc2c(c1)ncn2-c1ccccc1)c1ccco1	10.9%	?	-9.7%	?	14.1µM*	4.47µM*
Cc1cc(N=Cc2c(O)ccc3cc(Br)ccc23)no1	-16.5%	?	0.5%	5.32µM*	17.8µM*	7.08µM*
Cc1cc(-c2cc(-c3ccc(Cl)cc3)nc(N)c2C#N)co1	?	?	?	21.2µM*	-20.7%	39.8µM*
O=C(N/N=C/c1ccc(N2CCOCC2)o1)c1cccc(C(F)(F)F)c1	25.1µM*	-15.8%	-7.1%	-7.5%	?	35.5µM*
O=C(c1ccccc1)c1cc2ccc(O)cc2oc1=O	-9.3%	?	-6.1%	-7.9%	?	8.6%
CN(C)/N=C/c1c(O)ccc2ccccc12	-4.6%	?	-9.8%	-3.4%	.	.
COc1cc(/C=C/c2sc3ccccc3[n+]2CCCS(=O)(=O)[O-])ccc1O	-15.7%	?	-3.0%	36.5%	15.8µM*	2.6%
CC(C)C(=O)NC(Nc1ccccc1F)C(Cl)(Cl)Cl (stereo not given)	3.8%	18.4%	-2.6%	-0.3%	.	.
COc1ccc(OC)c(-n2c(=S)[nH]c3c(sc(=S)n3-c3ccccc3)c2=O)c1	32.1%	-9.9%	-13.5%	-6.8%	15.8µM*	15.8µM*
COc1ccc(C(=O)/C=C2/C(=O)Nc3ccccc32)cc1	?	-27.1%	-3.3%	-13.3%	.	.
COc1ccccc1CNc1cc(-c2ccccc2OC)ncn1	-0.8%	-2.7%	-11.2%	.	.	.
O=[N+]([O-])c1cccnc1S(=O)(=O)c1ccccc1	?	0.0%	-0.1%	-22.9%	.	.
